PubChem BioAssay AID2156 (Johns Hopkins Ion Channel Center, 2009)
The whole screen tested about 310,000 compounds, of which about 3,400 (1.1%) were called active.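 The calls were made as follows: active = fluorescence ratio B-score at most minus 3 library SDs, with starting brightness B-score within 2 library SDs (cut at about -5.5 in these data); inactive = the rest, inconclusive results apart.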 The full list was thinned out, with actives kept by preference.

Each compound was assayed against Potassium voltage-gated channel subfamily KQT member 2 (Rattus norvegicus) (UniProt O88943) (assay: KCNQ2 channel blockers in CHO-K1 cells – cell-based, FluxOR thallium flux, B-score, primary screen (AID 2156)). Conditions: 20 min, at 10 µM; active compounds read low.
Potassium voltage-gated channel subfamily KQT member 2 (Rattus norvegicus), sequence (O88943 whole entry, looked up): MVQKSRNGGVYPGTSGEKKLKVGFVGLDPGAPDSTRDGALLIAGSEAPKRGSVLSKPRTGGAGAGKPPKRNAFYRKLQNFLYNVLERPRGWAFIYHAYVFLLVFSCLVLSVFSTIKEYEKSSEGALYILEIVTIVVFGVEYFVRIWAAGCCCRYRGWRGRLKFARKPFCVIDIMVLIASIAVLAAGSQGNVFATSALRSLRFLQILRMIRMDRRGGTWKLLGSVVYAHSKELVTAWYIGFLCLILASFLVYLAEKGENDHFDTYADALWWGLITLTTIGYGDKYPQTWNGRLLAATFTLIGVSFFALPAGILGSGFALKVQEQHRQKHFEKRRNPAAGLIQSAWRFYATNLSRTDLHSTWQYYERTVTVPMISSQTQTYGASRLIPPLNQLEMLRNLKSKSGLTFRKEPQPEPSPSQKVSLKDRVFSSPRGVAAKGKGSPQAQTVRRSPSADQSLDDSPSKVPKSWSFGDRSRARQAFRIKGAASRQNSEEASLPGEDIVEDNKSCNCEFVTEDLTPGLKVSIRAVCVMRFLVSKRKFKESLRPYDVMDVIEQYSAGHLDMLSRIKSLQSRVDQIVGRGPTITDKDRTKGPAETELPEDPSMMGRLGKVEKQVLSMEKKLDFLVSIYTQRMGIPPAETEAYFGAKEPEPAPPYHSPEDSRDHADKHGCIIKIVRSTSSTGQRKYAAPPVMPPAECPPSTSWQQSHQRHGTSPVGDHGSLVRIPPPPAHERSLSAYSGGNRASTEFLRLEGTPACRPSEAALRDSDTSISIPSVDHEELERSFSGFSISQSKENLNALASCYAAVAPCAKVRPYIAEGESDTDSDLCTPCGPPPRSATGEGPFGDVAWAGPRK

Compound	B-score
CCOC(=O)C1=C(C)Nc2sc(C(=O)c3ccc(Br)cc3)c(N)c2C1c1ccc(C(=O)OC)cc1 (stereo not given)	-6.56 (active)
CCc1ccc2c(c1)C(c1ccc([N+](=O)[O-])cc1)=NNC(c1ccccc1)=N2	-0.01 (inactive)
Cc1ccc(CNC(=O)CN2CCN(Cc3ccc(Cl)cc3)C2=O)cc1	-0.18 (inactive)
C=CCOc1ccc(/C=C/C(=O)OCC(=O)NCC2CCCO2)cc1 (stereo not given)	inactive
Cc1ccc(Cl)c(OCC(=O)N2CCc3ccccc3C2)c1	-3.66 (inactive)
CCN(CC)S(=O)(=O)c1ccc(N2CCOCC2)c(NC(=O)C2CSC3(C)CCC(=O)N23)c1 (stereo not given)	inactive
Cc1ccc(NC(=O)CN(C)C(=O)Cn2nnc(-c3ccccc3)n2)cc1	inactive
CCN(CC(=O)Nc1cc(Cl)ccc1C)C(=O)CN1C(=O)NC2(CCCC2)C1=O	-0.62 (inactive)
CCc1nc(SCC(=O)NNC(=O)c2ccc(C)cc2)c2ccccc2n1	-1.77 (inactive)
CCN1C(=O)[C@@H]2[C@@H](c3ccc(-c4ccc(OC)cc4)c(OC)c3)N3CCC[C@@]3(C(=O)OC)[C@@H]2C1=O	inactive
O=C(CN1CCN(c2ccc(Cl)cc2)CC1)NCc1cccs1	-0.84 (inactive)
Cc1cccc(C(C)C)c1NC(=O)COC(=O)C1CC(=O)N(Cc2ccccc2)C1 (stereo not given)	inactive
Cn1ccsc1=NC(=O)c1cc(S(=O)(=O)N2CCOCC2)ccc1Cl	-2.45 (inactive)
COC(=O)c1ccc(N2CCOCC2)c(NC(=O)c2ccc3c(c2)OCCO3)c1	inactive
CC(=O)N1N=C(c2ccccc2)OC1c1cccnc1 (stereo not given)	inactive
COc1ccc(C)cc1NC(=O)Nc1ccccc1SC	inactive
Cc1ccc(NC(=O)CSc2nnc(COc3ccccc3C)o2)cc1	inactive
CCc1ccccc1NC(=O)/C(=C/c1ccccc1)c1ccccc1	-9.3 (active)
CCOC(=O)C(Cc1ccc(N)cc1)N1C(=O)c2ccccc2C1=O (stereo not given)	inactive
CCOC(=O)c1sc(=NC(=O)c2ccc(Br)cc2)n(C)c1C	inactive
Cc1cc2oc(=O)cc(CN3CCN(Cc4ccccc4)CC3)c2cc1C	inactive
COc1ccccc1NC(=O)c1cc(Cl)nc2ccccc12	-4.22 (inactive)
Cc1cc(Cl)c2oc(C(=O)N(C)C(C)c3ccccn3)c(C)c2c1 (stereo not given)	-5.81 (active)
CCOC(=O)c1c(C)[nH]c(C(=O)OCC(=O)c2ccc(OC)cc2OC)c1C	-0.07 (inactive)

Compound	B-score
CC(Oc1cccc(Cl)c1)C(=O)Nc1ccc(S(=O)(=O)Nc2ncccn2)cc1 (stereo not given)	inactive
COc1ccc(S(=O)(=O)N2CCOC23CCN(S(=O)(=O)c2ccc([N+](=O)[O-])cc2)CC3)cc1	-0.03 (inactive)
COC(=O)c1sccc1NC(=O)c1cc(OC)c(OC)c(OC)c1	inactive
CN(/N=C/c1ccccc1)C(=S)c1ccccc1	inactive
COc1ccc(NC(=O)c2cc(-c3cc(OC)c(OC)c(OC)c3)nc3ccccc23)c(OC)c1	-5.97 (active)
C#CCNC(=O)[C@H](Cc1ccc(C(=O)c2ccccc2)cc1)NC(=O)OC(C)(C)C	inactive
O=C(c1ccccc1)c1cc(-c2ccccn2)c(N2CCOCC2)s1	-0.1 (inactive)
CC(C)OCCCNc1ncnc2c1[nH]c1ccc(F)cc12	-0.41 (inactive)
Cc1cc(C(=O)NC2CCCc3c2cnn3-c2cccc(C)c2C)c(C)o1 (stereo not given)	-2.79 (inactive)
COc1cc(C(=O)Nc2oc(-c3ccccc3)c(-c3ccccc3)c2C#N)cc(OC)c1OC	-6.31 (active)
CC(=O)n1cc([C@H]2C=C(C(=O)N3CCOCC3)O[C@@H](OCc3ccc(CO)cc3)C2)c2ccccc21	-4.18 (inactive)
Cc1c(C)n2c(SCC(=O)N3CCCC3)nnc2[nH]c1=O	-0.73 (inactive)
CC(=O)O[C@H]1CC[C@@]2(C)[C@@H](CC[C@@H]3[C@@H]2CC[C@]2(C)[C@@H](C(C)(C)O)C[C@@H]32)C1	inactive
CCC/C=C(\CCC)C(NC(=O)Cc1ccccc1)c1ccc(C(=O)OC)cc1 (stereo not given)	-7.39 (active)
O=C(CCNC(=O)c1ccc(Br)cc1)Nc1cccc(S(=O)(=O)N2CCCCC2)c1	-0.11 (inactive)
CN(CC(=O)Nc1cccc(F)c1)C(=O)C1CSC2(C)CCC(=O)N12 (stereo not given)	-0.47 (inactive)
COc1ccc(C)cc1NC(=O)C(OC(=O)c1cccc(S(=O)(=O)N(C)c2ccccc2)c1)c1ccccc1 (stereo not given)	-7.07 (active)
Cc1ccc(OCC(=O)NC(C)c2ccccc2)cc1C (stereo not given)	-1.87 (inactive)
Nc1c(C(=O)Nc2ccc3c(c2)OCCO3)nnn1Cc1ccccc1	-0.47 (inactive)
O=C1[C@H]2[C@@H](c3ccc(Cl)cc3)N3C(=O)N(c4cccc(F)c4)C(=O)[C@@]3(Cc3ccccc3)[C@H]2C(=O)N1C1CCCCC1	inactive
COc1ccc(OC)c(C(=O)c2ccc(Cl)cc2)c1	inactive
N#CC1(NC(=O)COC(=O)CSc2ccc(F)cc2)CCCCC1	inactive
CSCc1cc(N2CCOCC2)nc(SCc2ccc(Cl)cc2Cl)n1	-0.52 (inactive)
CC(Cc1ccccc1)C(=O)N(C)Cc1ccccc1 (stereo not given)	-0.83 (inactive)

Compound	B-score
CCOc1cc(C(C(=O)NCC2CCCO2)N(C(=O)Cn2nnc3ccccc32)c2cccc(OC)c2)ccc1O (stereo not given)	inactive
CCCc1cc(=O)[nH]c2nnc(SCC(=O)Nc3nnc(SCC)s3)n12	inactive
Cc1ccccc1NC(=O)NCC1CCN(Cc2cccc(Cl)c2)CC1	inactive
CCOC(=O)C1CCN(C(=O)COC(=O)C2CCN(S(=O)(=O)c3ccc4c(c3)OCCO4)CC2)CC1	inactive
OC(COc1cccc2ccccc12)CN1CCN(c2ccccn2)CC1 (stereo not given)	inactive
COc1ccc(N2CCN(S(=O)(=O)c3cc4c5c(c3)C(C)C(=O)N5CCC4)CC2)cc1 (stereo not given)	inactive
C=CCn1c(SCC(=O)/C(C#N)=C(\C)N)nc2sc(C)c(C)c2c1=O	-7.77 (active)
Cc1cccc(NC(=O)C2CCCN2S(=O)(=O)c2ccc(F)cc2)c1C (stereo not given)	-3.21 (inactive)
Clc1cccc(-c2nc3nc4ccccc4nc3n2Cc2ccco2)c1	-9.06 (active)
Cc1ccc(C(C(=O)NC2CCCC2)N(Cc2ccco2)C(=O)CCC(=O)Nc2ccccn2)cc1 (stereo not given)	-1.92 (inactive)
Cc1cc(NC(=O)CSC2=NS(=O)(=O)c3cc(Cl)ccc3N2)no1	-0.31 (inactive)
CC(C)(C)[C@H]1C=C(C(=O)NCc2ccccc2)O[C@@H](OCc2ccc(CO)cc2)C1	-1.3 (inactive)
O=C(c1cncc(Br)c1)N1CCN(c2ccc([N+](=O)[O-])cc2)CC1	-4.15 (inactive)
O=C(NC1CCCCC1)C1c2ccccc2C(=O)N1Cc1ccco1 (stereo not given)	inactive
CN1CCN(S(=O)(=O)c2ccc(Nc3ccc(F)cc3)nc2)CC1	-0.21 (inactive)
O=C(CN1CCN(c2ccc(O)cc2)CC1)NC1CCCc2ccccc21 (stereo not given)	-0.25 (inactive)
O=C1CC2(CCN(C(=O)COc3ccc(F)cc3)CC2)Oc2ccccc21	inactive
COc1ccccc1NC(=O)CSc1nnc(C)n1CC1CCCO1 (stereo not given)	inactive
COc1ccc(CN(C)C(C)C(=O)NC2CCCc3ccccc32)cc1 (stereo not given)	-6.8 (active)
Cc1ccc(NS(=O)(=O)c2ccc(C(=O)NCCCN3CCOCC3)cc2)cc1	-0.52 (inactive)
CCCCn1c(N)c(N(CC(C)C)C(=O)c2ccc(Br)o2)c(=O)[nH]c1=O	inactive
O=S(=O)(Nc1ccc(-c2ccc(N3CCOCC3)nn2)cc1)c1cc(Cl)ccc1Cl	-0.08 (inactive)
Cc1ccc(C2=Nc3c(ccc4ccccc34)C(c3ccncc3)=NN2)cc1	-7.02 (active)
N#CCCN(C(=O)COC(=O)c1ccc(S(=O)(=O)N2CCCCCC2)cc1)c1ccccc1	inactive

Compound	B-score
O=C(Nc1cccc(F)c1)NC1CCCCCCC1	-1.17 (inactive)
O=C(COC(=O)c1ccccc1)Nc1ccccc1Sc1ccccc1	-0.64 (inactive)
COc1cc(C(=O)OCC(=O)N(CC(C)C)C2CCS(=O)(=O)C2)ccc1OCC(C)C (stereo not given)	inactive
Cc1cc(C)n2nc(C(=O)OC(C)C(=O)c3cc(C)c(C)cc3C)nc2n1 (stereo not given)	inactive
Cc1nc2ccccc2c(-c2ccccc2)c1C(=O)c1ccccc1	-9.15 (active)
CC(C)c1ccccc1OCC(O)CN(CC(O)COc1cccc2ccccc12)C(C)C (stereo not given)	-6.3 (active)
C=CCn1c(SCc2c(C)noc2C)nc2sc3c(c2c1=O)CCC(C)C3 (stereo not given)	-3.13 (inactive)
Cc1ccc(S(=O)(=O)Oc2ccc(/C=N/NC(=O)c3ccncc3)cc2)cc1	-0.5 (inactive)
COc1ccc(-c2cc(C(=O)Nc3ccccc3O)c3ccccc3n2)cc1	-1.2 (inactive)
CC(c1ccco1)N(C(=O)Nc1ccccc1)C1CCCCC1 (stereo not given)	-5.91 (active)
Cc1ccc2nc(SCC(=O)N3CCN(c4ccccc4)CC3)nc(=O)n2c1	-0.18 (inactive)
O=[N+]([O-])c1ncc(Br)cc1Nc1ccccc1	-2.54 (inactive)
COC(=O)[C@H](Cc1ccccc1)NC(=O)[C@@H]1C[C@H]1[C@@H](NC(=O)OCc1ccccc1)c1ccccc1	inactive
CCCCCCCNC(=O)C1(CC2CC(c3cccc(Br)c3)=NO2)CCN(C(=O)c2cc(OCC)c(OCC)c(OCC)c2)CC1 (stereo not given)	-2.53 (inactive)
CCC(CC)c1nnc(NC(=O)C2=COCCO2)s1	-0.29 (inactive)
CCN(C(=O)CSc1nnnn1-c1ccccc1OC)C1CCS(=O)(=O)C1 (stereo not given)	-0.06 (inactive)
O=C(NCc1ccccc1Cl)C1CCCN1S(=O)(=O)c1ccc(F)cc1 (stereo not given)	-6.35 (active)
O=C(N/N=C/c1cc(Cl)cc([N+](=O)[O-])c1O)C(O)(c1ccccc1)c1ccccc1	-0.18 (inactive)
COc1ccc(-c2nc(N)ncc2-c2ccc(Cl)cc2)c(O)c1	-0.21 (inactive)
O=C(c1ccc(Cl)s1)N(Cc1nnc(-c2ccccc2Cl)o1)C1CC1	-0.68 (inactive)
CN1/C(=c2/s/c(=C3/C(=O)N(c4ccccc4)NC3=Nc3ccccc3)n(C)c2=O)C(C)(C)c2ccccc21	-7.74 (active)
O=C(c1cc(C(=O)N2CCN(c3ccc(F)cc3)CC2)cc([N+](=O)[O-])c1)N1CCN(c2ccc(F)cc2)CC1	-5.93 (active)
COc1ccccc1C(=O)Nc1ccc(Nc2ccccc2)cc1	inactive
